For 18 compounds, Potency and outcome results are on record in PubChem BioAssay (Tox21).

The nature of test [1]: qHTS assay to identify small molecule antagonists of the glucocorticoid receptor (GR) signaling pathway - cell viability counter screen (AID 720693). Note: nearly all actives have a fitted effect of over 55% in size. For orientation: qHTS replaces the single test concentration by a dilution series.
A short description of test [2]: qHTS assay for identifying genotoxic compounds that show differential cytotoxicity against isogenic chicken DT40 cell lines with known DNA damage response pathways - wild type cell line (AID 743012). Note: nearly all actives have a fitted effect of over 60% in size. Note: potency is the fitted concentration of half-maximal effect. The gist of the method: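 Wild type DT40, 300 cells/well, ~0.5 h settle at 37 C/5% CO2; compounds in DMSO added by pintool; 40 h at 37 C/5% CO2; CellTiter-Glo, 30 min RT; luminescence.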

Test [3] can be described thus: qHTS assay for identifying genotoxic compounds that show differential cytotoxicity against isogenic chicken DT40 cell lines with known DNA damage response pathways - Rad54/Ku70 mutant cell line (AID 743015). Note: nearly all actives have a fitted effect of over 60% in size. Note: potency is the fitted concentration of half-maximal effect.
Test [4] is described as follows: qHTS assay to identify small molecule antagonists of the androgen receptor (AR) signaling pathway - cell viability counter screen (AID 743033; note: nearly all actives have a fitted effect of over 45% in size).
For test [5], the system named is thyroid hormone receptor (rat, GH3 cells). The test is described as follows: qHTS assay to identify small molecule agonists of the thyroid receptor (TR) signaling pathway (AID 743066; calls by dose curve).
Test [6] deals with Estrogen receptor (Homo sapiens) (UniProt P03372). The test is described as follows: qHTS assay to identify small molecule agonists of the estrogen receptor alpha (ER-alpha) signaling pathway (AID 743075; calls by dose curve).
Test [7] has the same target. The test can be described thus: qHTS assay to identify small molecule agonists of the estrogen receptor alpha (ER-alpha) signaling pathway using the BG1 cell line (AID 743079). Note: nearly all actives have a fitted effect of over 20% in size. Note: potency is the fitted concentration of half-maximal effect.
Test [8] is described as follows: qHTS assay to identify small molecule antagonists of the estrogen receptor alpha (ER-alpha) signaling pathway using the BG1 cell line (AID 743080; calls by dose curve; note: series mostly up to about 70 µM; nearly all actives have a fitted effect of over 25% in size). In outline:
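Antagonist mode: compounds in DMSO were pinned onto BG1-Luc-4E2 cells alongside 17beta-estradiol agonist, incubated 21.5 h, and ERE-driven luciferase measured with ONE-Glo. Cytotoxicity was multiplexed using CellTiter-Fluor fluorescence.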

Test [9] can be described thus: qHTS assay to identify small molecule antagonists of the estrogen receptor alpha (ER-alpha) signaling pathway using the BG1 cell line - cell viability counter screen (AID 743081).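 Note: compound given together with 17beta-estradiol as the ER stimulus; series mostly up to about 70 µM; nearly all actives have a fitted effect of over 45% in size.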
Test [10] can be described thus: qHTS assay for identifying genotoxic compounds that show differential cytotoxicity against isogenic chicken DT40 cell lines with known DNA damage response pathways - Rev3 mutant cell line (AID 743014). Note: nearly all actives have a fitted effect of over 55% in size. Note: potency is the fitted concentration of half-maximal effect.
The nature of test [11]: qHTS assay to identify small molecule antagonists of the androgen receptor (AR) signaling pathway using the MDA cell line - cell viability counter screen (AID 743041; note: nearly all actives have a fitted effect of over 45% in size). In outline:
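MDA-kb2 AR-luc cells (MMTV-luciferase, AR/GR responsive) treated with compounds plus R1881 agonist for 16 h at 37C. CellTiter-Fluor added at 15.5 h; fluorescence read after 30 min in the same wells.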

Test [12] is described as follows: qHTS assay to identify small molecule antagonists of the thyroid receptor (TR) signaling pathway - cell viability counter screen (AID 743064). Note: nearly all actives have a fitted effect of over 50% in size. Note: potency is the fitted concentration of half-maximal effect. In outline:
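Same-well viability check: GH3.TRE-Luc cells stimulated with 1 nM T3 alongside test compound for 23.5 h, followed by CellTiter-Fluor fluorescence.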

Test [13] in a line: qHTS assay to identify small molecule antagonists of the thyroid receptor (TR) signaling pathway (AID 743065). Note: nearly all actives have a fitted effect of over 55% in size. Note: potency is the fitted concentration of half-maximal effect. In outline:
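GH3.TRE-Luc rat pituitary cells (two TREs driving luciferase) were dosed with compound, then stimulated with 1 nM T3 (final) for 23.5 h at 37 C. ONE-Glo luminescence was the read-out, with CellTiter-Fluor fluorescence as the cytotoxicity counter-screen.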

The target in test [14] is Estrogen receptor (Homo sapiens) (UniProt P03372). The test is described as follows: qHTS assay to identify small molecule antagonists of the estrogen receptor alpha (ER-alpha) signaling pathway (AID 743069; active = well fitted curve in the direction sought with a large enough effect in the signal ratio in the repeat runs, not every such curve was filed as active; the % refers to the signal ratio). In outline:
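HEK293 ER-alpha-UAS-bla GripTite cells, held overnight in 2% charcoal-stripped FBS, 5,000 cells/well, preincubated 4 h, then compound plus 17beta-estradiol for 18 h at 37C. Beta-lactamase read by LiveBLAzer B/G FRET substrate, 2 h at room temperature.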

In a further test the target is Aromatase (Homo sapiens) (UniProt P11511). The test can be described thus: qHTS assay to identify aromatase inhibitors (AID 743083). Note: series mostly up to about 70 µM; nearly all actives have a fitted effect of over 55% in size.
Test [15] is described as follows: qHTS assay to identify small molecule antagonists of the estrogen receptor alpha (ER-alpha) signaling pathway - cell viability counter screen (AID 743074; calls by dose curve;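 note: HEK293 cells carrying ER-alpha-UAS-bla reporter stimulated with 17beta-estradiol; nearly all actives have a fitted effect of over 45% in size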).
In test [16] the target is Androgen receptor (Homo sapiens) (UniProt P10275). The test is described as follows: qHTS assay to identify small molecule agonists of the androgen receptor (AR) signaling pathway using the MDA cell line (AID 743040; note: nearly all actives have a fitted effect of over 20% in size). The gist of the method: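 MDA-kb2 breast carcinoma cells carrying MMTV-luciferase (responsive to AR and GR), plated 5 h then treated 16 h with compounds at 37C, 0% CO2. Read-out was ONE-Glo luminescence after 30 min at room temperature.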

The target is the same in test [17]. The test can be described thus: qHTS assay to identify small molecule antagonists of the androgen receptor (AR) signaling pathway using the MDA cell line (AID 743042; note: nearly all actives have a fitted effect of over 55% in size). The gist of the method: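 MDA-kb2 breast carcinoma cells carrying MMTV-luciferase (AR/GR responsive) were co-treated with compounds and the agonist R1881 for 16 h at 37C. Inhibition read as ONE-Glo luminescence; CellTiter-Fluor fluorescence measured in parallel for cytotoxicity.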

The target is the same in test [18]. The test can be described thus: qHTS assay to identify small molecule antagonists of the androgen receptor (AR) signaling pathway (AID 743035; active = well fitted inhibition curve with a large enough effect in the signal ratio in the repeat runs, not every such curve was filed as active; the % refers to the signal ratio; note: potency is the fitted concentration of half-maximal effect). The gist of the method:
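Fluorescence from a beta-lactamase FRET substrate (LiveBLAzer B/G, 2 h, room temperature) measured inhibition of R1881-stimulated signaling in GeneBLAzer AR-UAS-bla HEK293 cells exposed to compound for 16 h at 37C.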

For test [19] the target is unchanged. The test is described as follows: qHTS assay to identify small molecule agonists of the androgen receptor (AR) signaling pathway (AID 743036; active = well fitted activation curve with a large enough effect in the signal ratio in the repeat runs, with a control signal flat, not every such curve was filed as active; the % refers to the signal ratio). In outline:
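Agonist activity was scored by beta-lactamase reporter fluorescence in stably transfected HEK293 cells exposed to compounds for 16 h at 37C and 5% CO2. Substrate loading took 2 h at room temperature.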

Molecules are shown by their SMILES. Inconclusive results are not listed. Calls of active or inactive are those of the source. Unless noted, calls come from the whole dose curve; as a rule, active = well fitted curve in the direction sought with a large enough effect in the repeat runs; inconclusive = weak or mixed curves; inactive = no such curve, though single readings can be large; an effect the other way counts as inactive or inconclusive.

Aromatase (Homo sapiens), sequence (P11511 whole entry, looked up): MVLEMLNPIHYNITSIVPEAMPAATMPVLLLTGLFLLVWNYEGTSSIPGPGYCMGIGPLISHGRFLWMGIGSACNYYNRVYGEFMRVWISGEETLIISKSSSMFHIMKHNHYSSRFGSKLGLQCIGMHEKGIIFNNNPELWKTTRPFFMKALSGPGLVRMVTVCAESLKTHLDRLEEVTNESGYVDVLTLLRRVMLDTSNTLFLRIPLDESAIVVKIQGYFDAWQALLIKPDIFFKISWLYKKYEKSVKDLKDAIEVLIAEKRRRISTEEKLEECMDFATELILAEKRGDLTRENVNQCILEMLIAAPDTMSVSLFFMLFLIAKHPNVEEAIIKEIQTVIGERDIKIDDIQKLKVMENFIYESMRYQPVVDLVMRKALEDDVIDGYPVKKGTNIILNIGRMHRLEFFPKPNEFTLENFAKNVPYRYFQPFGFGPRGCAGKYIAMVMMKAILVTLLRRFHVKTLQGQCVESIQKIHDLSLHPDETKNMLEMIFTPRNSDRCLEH
Estrogen receptor (Homo sapiens), sequence (P03372 whole entry, looked up): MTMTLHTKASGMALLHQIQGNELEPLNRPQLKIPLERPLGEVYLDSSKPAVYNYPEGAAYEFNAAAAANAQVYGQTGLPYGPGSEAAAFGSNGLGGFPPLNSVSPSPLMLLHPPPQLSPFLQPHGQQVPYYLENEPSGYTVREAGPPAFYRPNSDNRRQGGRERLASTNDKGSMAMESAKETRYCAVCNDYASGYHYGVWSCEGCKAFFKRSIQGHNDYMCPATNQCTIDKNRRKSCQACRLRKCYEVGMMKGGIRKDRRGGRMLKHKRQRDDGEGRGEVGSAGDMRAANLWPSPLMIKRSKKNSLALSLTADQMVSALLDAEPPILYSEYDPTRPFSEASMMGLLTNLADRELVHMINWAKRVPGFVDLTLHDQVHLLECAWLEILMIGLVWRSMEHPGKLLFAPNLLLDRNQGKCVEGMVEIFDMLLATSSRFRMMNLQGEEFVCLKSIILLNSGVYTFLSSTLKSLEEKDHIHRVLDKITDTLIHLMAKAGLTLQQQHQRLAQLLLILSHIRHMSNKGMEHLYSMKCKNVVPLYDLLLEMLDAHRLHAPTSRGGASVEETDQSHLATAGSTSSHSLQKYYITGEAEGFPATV
Androgen receptor (Homo sapiens), sequence (P10275 whole entry, looked up): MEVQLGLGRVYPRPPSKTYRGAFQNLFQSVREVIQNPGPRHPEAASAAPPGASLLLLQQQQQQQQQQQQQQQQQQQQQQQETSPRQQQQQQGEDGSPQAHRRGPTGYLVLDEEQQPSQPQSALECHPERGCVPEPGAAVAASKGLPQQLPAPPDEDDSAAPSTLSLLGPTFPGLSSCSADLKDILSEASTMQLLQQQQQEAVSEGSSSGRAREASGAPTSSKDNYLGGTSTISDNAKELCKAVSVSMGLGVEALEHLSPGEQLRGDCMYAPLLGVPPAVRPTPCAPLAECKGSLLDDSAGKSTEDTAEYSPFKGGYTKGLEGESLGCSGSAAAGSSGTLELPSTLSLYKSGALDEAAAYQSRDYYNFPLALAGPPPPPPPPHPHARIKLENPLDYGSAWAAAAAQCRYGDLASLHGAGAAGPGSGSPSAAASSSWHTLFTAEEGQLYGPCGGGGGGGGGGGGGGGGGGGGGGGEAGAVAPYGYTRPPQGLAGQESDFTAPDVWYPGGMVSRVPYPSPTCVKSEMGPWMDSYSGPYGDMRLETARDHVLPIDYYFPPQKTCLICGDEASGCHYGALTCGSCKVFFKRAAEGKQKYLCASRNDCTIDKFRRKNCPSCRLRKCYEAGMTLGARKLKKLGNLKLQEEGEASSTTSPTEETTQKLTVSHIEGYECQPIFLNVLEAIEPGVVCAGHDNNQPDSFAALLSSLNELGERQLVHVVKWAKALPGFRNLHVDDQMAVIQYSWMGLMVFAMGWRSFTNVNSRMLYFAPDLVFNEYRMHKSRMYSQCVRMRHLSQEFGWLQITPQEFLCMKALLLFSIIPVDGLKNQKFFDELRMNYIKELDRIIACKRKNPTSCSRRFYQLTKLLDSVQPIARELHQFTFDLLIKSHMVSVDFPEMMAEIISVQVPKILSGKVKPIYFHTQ

On to `Nc1ccc(N=Nc2ccc(-c3ccc(N=Nc4c(S(=O)(=O)O)cc5cc(S(=O)(=O)O)c(N=Nc6ccccc6)c(O)c5c4N)cc3)cc2)c(N)c1`, for which the Potency result in [1], in [2], in [3], in test [4], in test [5] and in [6] was “inactive” each time. Also, the Potency result in test [7], in test [8] and in test [9] was “inactive” each time.
Regarding `OCCCBr`, the Potency result in test [1], in test [10], in test [3], in [4], in test [11] and in test [5] was “inactive” in each case. Further, the Potency entry (in test [14]; in test [6]; in [7]; in test [8]; in the test with Aromatase (Homo sapiens)) was “inactive” each time. Also, the Potency in [12] is 54.5 µM (active); in [13], 61.1 µM (active).
Turning to `CCc1ccc(C(=O)NN(C(=O)c2cc(C)cc(C)c2)C(C)(C)C)cc1`, the Potency result in [1], in test [4], in [11], in test [13], in test [5] and in test [15] was “inactive” in each case. Also, the Potency entry (in test [6]; in [7]; in test [8]; in [9]; with Aromatase (Homo sapiens)) was “inactive” each time. The results for the Potency in test [10], in [3] and in test [12] were 27.3 µM (active), 27.3 µM (active) and 1.54 µM (active), respectively.
As for `O=NN1CCNCC1`, the Potency result in test [1], in [10], in test [3], in test [4], in test [11] and in test [12] was “inactive” throughout. Further, the Potency entry in test [13], in test [5], in [14], in test [15], in test [6] and in test [7] was “inactive” throughout. The Potency entry (in [8]; in test [9]; with Aromatase (Homo sapiens)) was “inactive” each time.
On to `CO[C@@H]1[C@H](OC(=O)NC(=O)CCl)CC[C@]2(CO2)[C@H]1[C@@]1(C)O[C@@H]1CC=C(C)C`, for which the Potency result in [1], in test [4], in test [16], in [11], in test [17] and in test [5] was “inactive” in each case. For the same compound, the Potency entry (in test [15]; in [7]; in [8]; in [9]; with Aromatase (Homo sapiens)) was “inactive” each time. Also, the Potency in test [2] was 0.0006 µM (active).
Regarding `O=C(O)c1ccccc1C(=O)Nc1cccc2ccccc12`, the Potency result in test [1], in [4], in test [12], in [13], in test [5] and in test [15] was “inactive” in each case. For the same compound, the Potency entry (in test [9]; with Aromatase (Homo sapiens)) was “inactive” each time. Besides, in [10], the Potency was 54.5 µM (active).
Take `CCCN(CCC)c1c([N+](=O)[O-])cc(S(C)(=O)=O)cc1[N+](=O)[O-]`: the Potency result in test [1], in test [10], in [4], in [11], in test [13] and in [5] was “inactive” in each case. Besides, the Potency entry (in test [15]; in test [6]; in test [8]; in test [9]; with Aromatase (Homo sapiens)) was “inactive” each time.
With `c1ccoc1`, the Potency result in test [1], in test [2], in [3], in [4], in [12] and in test [13] was “inactive” throughout. The Potency result (in test [5]; in [15]; in test [6]; in test [8]; in test [9]; in the test with Aromatase (Homo sapiens)) was “inactive” throughout.
As to `Nc1ccc([N+](=O)[O-])cc1[N+](=O)[O-]`, the Potency entry in [1], in [4], in test [16], in test [17], in [5] and in test [14] was “inactive” each time. For the same compound, the Potency entry (in [15]; in [6]; in [7]; in [8]; in the test with Aromatase (Homo sapiens)) was “inactive” in each case. Besides, the Potency was 53.1 µM (active) in [10] and 66.8 µM (active) in test [3].
As for `O=C1C(Cl)C(CCl)CN1c1cccc(C(F)(F)F)c1` (stereo not drawn), the Potency entry in [1], in test [10], in test [3], in test [4], in test [16] and in [17] was “inactive” in each case. Moreover, the Potency result (in [12]; in [13]; in test [5]; in test [15]; in [9]; with Aromatase (Homo sapiens)) was “inactive” in each case. Also, the Potency in test [18] was 24.5 µM (active). Besides, the outcome in test [19] was inactive.
As to `CC(C)(CCl)C(=O)Cl`, the Potency entry in [1], in test [3], in test [4], in test [11], in test [12] and in [13] was “inactive” in each case. The Potency entry (in test [5]; in [15]; in [9]; with Aromatase (Homo sapiens)) was “inactive” throughout.
`CCOS(C)(=O)=O`: the Potency result in [1], in test [2], in [3], in test [4], in [12] and in test [13] was “inactive” throughout. Also, the Potency result (in [5]; in [15]; in test [9]; with Aromatase (Homo sapiens)) was “inactive” in each case.
On to `COc1cc(Cl)c(OC)cc1Cl`, for which the Potency result in test [1], in [10], in test [4], in test [11], in test [12] and in test [13] was “inactive” throughout. The Potency result in [5], in test [14], in [15], in test [6], in test [7] and in test [8] was “inactive” each time. Besides, the Potency result (in test [9]; with Aromatase (Homo sapiens)) was “inactive” in each case.
In the case of `CCOC(=O)C(Cl)C(C)=O` (stereo not drawn), the Potency result in test [1], in test [3], in [4], in test [11], in test [12] and in test [13] was “inactive” throughout. For the same compound, the Potency result in test [5], in [14], in [15], in [6], in test [7] and in test [8] was “inactive” each time. In addition, the Potency result (in test [9]; with Aromatase (Homo sapiens)) was “inactive” throughout.
Regarding `CCOC(=O)COc1cc(-c2nn(C)c(OC(F)F)c2Cl)c(F)cc1Cl`, the Potency entry in test [1], in test [10], in [4], in test [16], in [11] and in [17] was “inactive” in each case. Further, the Potency result (in test [12]; in test [13]; in [5]; in test [15]; with Aromatase (Homo sapiens)) was “inactive” in each case. Besides, the Potency in test [3] was 43.3 µM (active).
For `C=CC(=O)NCNC(=O)C=C`, the Potency entry in test [1], in test [16], in test [11], in test [17], in [13] and in [5] was “inactive” throughout. Moreover, the Potency entry (in [6]; with Aromatase (Homo sapiens)) was “inactive” in each case. In test [3], the Potency was 61 µM (active).
With `N#C/C(N)=C(/N)C#N`, the Potency result in test [1], in test [2], in [3], in test [4], in test [12] and in test [13] was “inactive” each time. Further, the Potency result in [5], in [14], in [15], in test [6], in [7] and in test [8] was “inactive” in each case. Besides, the Potency entry (in test [9]; with Aromatase (Homo sapiens)) was “inactive” in each case.
As for `CCOP(=S)(Oc1ccc([N+](=O)[O-])cc1)c1ccccc1` (stereo not drawn), the Potency result in test [1], in test [2], in test [4], in test [11], in test [13] and in [5] was “inactive” throughout. Besides, the Potency result (in test [14]; in test [15]; in [6]; in test [8]; in test [9]; with Aromatase (Homo sapiens)) was “inactive” throughout. Further, the Potency in test [7] was 27.3 µM (active).
